Hit rate of the full screen: of about 69,000 compounds, about 8,600 (12%) showed an effect of 50% or more. The sample holds strong results, similar compounds and a random draw of the others, so the mix is not that of the screen.

The assay relates to Plasmodium berghei. Put plainly: Screen against P. berghei liver stage (PbLuc), transformed with Luciferase, at 10uM. The class given is functional, HepG2. The settings on record: tested at 10 uM.
Take `CCc1nc(CC2CN(c3ncnc4nc(C)cc(C)c34)CCO2)no1` (stereo not given): the INHIBITION is recorded as 22%.

For the molecule `CCC1CN(C(=O)NCCOc2ccc3c(c2)OCO3)CCO1` (stereo not given), the INHIBITION was found to be 30.2%.

Turning to `CCc1nc(CN2CCCN(C(=O)Cc3cccs3)CC2)cs1`, the INHIBITION was 55.1%.

Take `O=C1Nc2ccccc2NC12CCN(c1cccc(C(F)(F)F)n1)CC2`: the INHIBITION turned out to be 76%.

With `COc1cc(C)nc(N2CCN(C(=O)CSC)CC2)n1`, the INHIBITION is listed as -64.85%.

For the molecule `CCN(c1ccc(C(=O)N2CCCCC2)cc1)S(=O)(=O)CC`, the INHIBITION was 40.3%.

Regarding `O=C(Cc1ccc(F)cc1)NCCNCC1CNc2ccnn2C1` (stereo not given), the INHIBITION came out at 19.7%.

On to `Cc1cc(C(=O)N(C)S(=O)(=O)C(C)C)ccc1F`, for which the INHIBITION amounted to 61.9%.

On to `c1ccc(CN2CCc3c(COCC4CC4)cncc3C2)nc1`, for which the INHIBITION is 23.5%.

Consider `Cc1n[nH]c(C)c1S(=O)(=O)N1CCC(Oc2ccccc2F)CC1`, for which the INHIBITION came to 1.62%.

In the case of `COc1ccc(C2CCCN2C(=O)c2ccnc(NC3CC3)c2)cc1` (stereo not given), the INHIBITION is recorded as -59.3%.

Regarding `Cc1[nH]c2ccc(C(=O)N3C[C@@H](O)[C@H](N4CCOCC4)C3)cc2c1C`, the INHIBITION came out at -29.8%.

In the case of `CNC(=O)c1nc2c(s1)CCN(C(=O)c1cccc(OC)c1)CC2`, the INHIBITION worked out at -78%.

Turning to `O=C1COC2(CCN(Cc3cccs3)CC2)CN1c1ccsc1`, the INHIBITION is listed as 21.1%.

For `COc1cc(N2C[C@H]3CN(C(=O)c4cnccn4)C[C@H]3C2)ncn1`, the INHIBITION was -1.15%.

Regarding `CCc1cnc(N)nc1NCCCN1CCCCC1CO` (stereo not given), the INHIBITION is reported as 6.94%.

In the case of `C1CC(c2noc(C3CC3)n2)N(Cc2nnc(C3CC3)o2)C1` (stereo not given), the INHIBITION is 15.75%.

`CCS(=O)(=O)N1CCN(C(C)c2ncc(-c3ccccc3)o2)CC1` (stereo not given): the INHIBITION came to 12.9%.

As to `Clc1cccc(CNc2cnn(CCN3CCCCC3)c2)c1`, the INHIBITION is listed as 21.2%.

With `CC(C)N(CCNC(=O)c1ccc(S(=O)(=O)NC2CC2)cc1)C(C)C`, the INHIBITION was determined as 19.2%.

Consider `CC(C)n1ccnc1CN1CCCN(C(=O)CC2CCCO2)CC1` (stereo not given), for which the INHIBITION came out at -32%.

Take `Cc1oncc1C(=O)N1CC[C@H]2[C@@H]1CCC(=O)N2CC1CCOCC1`: the INHIBITION came to 56.4%.

For the molecule `Cc1cc(CN2CCN(c3ccc4nncn4n3)C(C)C2)on1` (stereo not given), the INHIBITION is reported as 26.5%.

As to `CCc1ncc2c(n1)CN(C(=O)CC(C)NC(C)=O)C2` (stereo not given), the INHIBITION turned out to be 51.2%.

As for `Cc1cc(CN2CCC(C3CCN(CCc4ccccc4)C3)CC2)[nH]n1` (stereo not given), the INHIBITION worked out at 11.9%.

As to `CCn1cc(-c2nccnc2C2CCCN(C(C)=O)C2)cn1` (stereo not given), the INHIBITION was -14.2%.

`Cc1noc(C)c1-c1cncc(C2CCCN2Cc2c[nH]cn2)n1` (stereo not given): the INHIBITION turned out to be 32.8%.

Take `Cc1cc(C(=O)CN(Cc2cccnc2)CC2CCCO2)c(C)[nH]1` (stereo not given): the INHIBITION worked out at 10.7%.

In the case of `O=C(c1ccco1)N1CCCC(c2cc(C(F)(F)F)[nH]n2)C1` (stereo not given), the INHIBITION is on record as 36.1%.

Consider `CCN1CCOC(CNCc2ccccc2OCc2ccncc2)C1` (stereo not given), for which the INHIBITION is given as 19.5%.

(Values after ChEMBL document CHEMBL4513216, “Probing the Open Global Health Chemical Diversity Library for Multistage-Active Starting Points for Next-Generation Antimalarials” (ACS Infect Dis, 2020).)
